EWS-Fli inh = blocks EWS/Fli oncoprotein-driven transcription. inhibition, % at 12.6 µM. A673 NR0B1-luciferase reporter, viability-normalised. hit rate 0.67% among 350,000;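 active = mean inhibition of at least 50% after viability correction, with every replicate also passing that limit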;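 note: firefly luciferase signal divided by Alamar Blue viability fluorescence both relative to DMSO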
LGR2 inh = blocks bursicon-induced cAMP signaling via Drosophila LGR2; inhibition, % at 9.99 µM; HEK293 LGR2, CRE-luciferase, bursicon-stimulated, 4 h; AID 720647; hit rate 0.35% among 380,000;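 active = drop in luminescence signal, shown as inhibition above about 50% in the replicate tests, limit read from the data, passing the limit was not always enough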;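 note: agonist challenge used bursicon conditioned medium at about half maximal strength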
Shn3 inh set2 = reduces Shn3 3'UTR luciferase signal in osteoblasts; Clone20 osteoblast Shn3 3'UTR firefly luciferase, 24 h; inhibition, % at 12.5 µM; hit rate 0.52% among 360,000; AID 588674;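 active = mean inhibition of at least 75% with every replicate also reaching 75%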;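 note: 0% = median of neutral control wells and 100% = pilot-screen positive control compound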
PAX8 reporter = PAX8 transcriptional activity inhibition. RMG-I TPO-luciferase reporter, SteadyGlo, 24 h. inhibition, % at 12.6 µM. hit rate 1.2% among 360,000;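 active = mean replicate inhibition at least 60% with every replicate also reaching 60%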;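 note: luciferase light reporting Pax8 driven TPO promoter activity; plate controls were median of neutral control wells for no effect and mitoxantrone controls for full effect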
EBV LMP1 NFkB = inhibitors of Epstein-Barr LMP1-induced NF-kappaB reporter; LMP1-induced NF-kappaB luciferase reporter cells, luminescence; inhibition, % at 12.5 µM; hit rate 0.69% among 350,000; in the data active = inhibition above about 41%;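 note: 0% = neutral control wells and 100% = reference inhibitor control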
TRPM1 prom inh = inhibitors of MITF-driven TRPM1 promoter in melanoma cells; inhibition, % at 12.5 µM; SK-MEL-5 TRPM1 promoter luciferase, 24 h; hit rate 0.83% among 330,000; AID 488899;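 active = mean inhibition across replicates of 60% or more, whatever share of single replicates reaches that level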
An asterisk follows results filed as active. Only some compounds are listed: those with a hit (about 2.2% of all), similar ones and a draw of the others.

For Cc1noc(C)c1NC(=O)N(C)C[C@H]1Oc2ccc(NS(=O)(=O)c3ccc(Cl)cc3)cc2CC(=O)N([C@@H](C)CO)C[C@@H]1C the results were EWS-Fli inh -13, LGR2 inh 11 and PAX8 reporter -19.
For CCC(=O)N1C[C@@H](C)[C@H](OC)CN(C)C(=O)c2ccc(NC(=O)Nc3ccc(Cl)cc3)cc2OC[C@H]1C the results were EWS-Fli inh -5, LGR2 inh 5 and PAX8 reporter 13.
Screening Cc1ccc(C(=O)Nc2ncc3c(Cl)cccc3n2)cc1 returned Shn3 inh set2 -1, EBV LMP1 NFkB 51* and TRPM1 prom inh 7.
Cc1ccccc1CNC(=O)C1CCCN(c2nnc(C)c3c(C)n(-c4ccccc4)nc23)C1 (stereo unspecified) was read as EWS-Fli inh 40, LGR2 inh 15, Shn3 inh set2 -11, PAX8 reporter 95*, EBV LMP1 NFkB -3 and TRPM1 prom inh 82*.
For COc1cccc(-c2ccc3c(c2)[C@@H]2[C@@H](CCN2C(=O)Nc2ccccc2OC)[C@@H](CO)N3C)c1 the results were EWS-Fli inh -14, LGR2 inh -4 and PAX8 reporter 22.
`c1ccc(CCNc2ccnc3cc4ccccc4cc23)cc1` gave EWS-Fli inh 44, LGR2 inh 107*, Shn3 inh set2 94*, PAX8 reporter 50, EBV LMP1 NFkB -60 and TRPM1 prom inh 103*.
COc1ccc2c3c([nH]c2c1)[C@H](CO)NCC31CCN(C(=O)Nc2ccccc2F)CC1 was read as EWS-Fli inh -6, LGR2 inh 18 and PAX8 reporter 15.
Screening CC1(C(=O)Nc2ccc3c(c2)OCO3)Cc2c(-c3cccc(C(N)=O)c3)ccnc2O1 (stereo unspecified) returned EWS-Fli inh 59*, LGR2 inh -32, Shn3 inh set2 2 and PAX8 reporter 36.
For Cc1ccc(S(=O)(=O)Nc2ccc3c(c2)C(=O)N([C@@H](C)CO)C[C@@H](C)[C@H](CN(C)Cc2ccncc2)OCCCC[C@H](C)O3)cc1 the results were EWS-Fli inh 4, LGR2 inh 4 and PAX8 reporter 15.
C[C@H](CO)N1C[C@H](C)[C@@H](CN(C)S(C)(=O)=O)Oc2ccc(NS(=O)(=O)c3ccccc3)cc2CC1=O was read as EWS-Fli inh -14, LGR2 inh -10 and PAX8 reporter -1.
Screening CC=Cc1ccc2n(c1=O)C[C@H]1[C@H](CO)[C@@H](C(=O)NCCc3cn(C)cn3)N(C(=O)C3CCCC3)[C@@H]21 (mixture of isomers) returned EWS-Fli inh -4, LGR2 inh 7 and PAX8 reporter -2.
`CN1CCN(c2ccc(-c3ccc4ccccc4n3)cc2)CC1` gave EWS-Fli inh 93*, LGR2 inh 102*, Shn3 inh set2 inconclusive, PAX8 reporter 94*, EBV LMP1 NFkB 83* and TRPM1 prom inh 76*.
`C[C@H](CO)N1C[C@H](C)[C@@H](CN(C)S(=O)(=O)c2ccc(Cl)cc2)OCCCC[C@H](C)Oc2ccc(NS(=O)(=O)c3ccccc3)cc2C1=O` gave EWS-Fli inh 7, LGR2 inh 1 and PAX8 reporter 76*.
CN1CCC(NCCC(c2ccc(F)cc2)c2ccc(Cl)cc2)CC1 (stereo unspecified) was read as EWS-Fli inh 55*, LGR2 inh -8, Shn3 inh set2 -15, PAX8 reporter inconclusive, EBV LMP1 NFkB -63 and TRPM1 prom inh 80*.
`COc1cccc(S(=O)(=O)NCC(=O)Nc2ccc(C(C)(C)C)cc2)c1` gave EWS-Fli inh 5, LGR2 inh 2, Shn3 inh set2 9, PAX8 reporter 88*, EBV LMP1 NFkB -6 and TRPM1 prom inh 10.
For CCCc1cc(=O)c2c(O)ccc(OC)c2o1 the results were EWS-Fli inh 9, LGR2 inh 5, Shn3 inh set2 6, PAX8 reporter -14, EBV LMP1 NFkB 55* and TRPM1 prom inh -3.
Screening COC(=O)Oc1ccc(/C=C/C(=O)OC(C)C)cc1OC(=O)OC returned LGR2 inh -14, Shn3 inh set2 94*, PAX8 reporter -33, EBV LMP1 NFkB -14 and TRPM1 prom inh -63.
`CS(=O)(=O)Nc1cccc(NC(=O)C2Cc3c(-c4cccc(F)c4)ccnc3O2)c1` (stereo unspecified) gave EWS-Fli inh 64*, LGR2 inh 1, Shn3 inh set2 67 and PAX8 reporter 55.
